Test results from PubChem BioAssay (Tox21).
Results filed as inconclusive are left out. The source made the active and inactive calls. Unless noted, calls come from the whole dose curve; as a rule, active = well fitted curve in the direction sought with a large enough effect in the repeat runs; inconclusive = weak or mixed curves; inactive = no such curve, though single readings can be large; an effect the other way counts as inactive or inconclusive.

Columns and labels:
[1] = qHTS assay to identify small molecule antagonists of the estrogen related receptor (ERR) signaling pathway - cell viability counter screen (AID 1224818); note: series mostly up to about 46 µM
In short: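 ERR cells, 2,000/well; 6 h settle at 37 C/5% CO2; compound pin transfer (DMSO); 17.5 h at 37 C; CellTiter-Fluor, 30 min, fluorescence read.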

[2] = qHTS assay to identify small molecule antagonists of the estrogen related receptor (ERR) signaling pathway (AID 1224819; note: nearly all actives have a fitted effect of over 50% in size; note: potency is the fitted concentration of half-maximal effect)
In short: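 qHTS in ERR cells, 2,000/well, 1536 format. Cpd (DMSO) added after 6 h settle, 18 h 37 C. One-Glo luminescence, 30 min RT.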

[3] = qHTS assay to identify small molecule agonists of the estrogen related receptor (ERR) signaling pathway (AID 1224820); note: potency is the fitted concentration of half-maximal effect
In short: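 An ERR cell line provided by NTP was seeded at 2,000 cells per well and allowed to settle for 6 h before compounds in DMSO were added. After 18 h at 37 C, luciferase activity was measured by One-Glo luminescence.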

[4] = tested on: estrogen-related receptor alpha (ERRalpha) with PGC-1alpha coactivator, human; assay: qHTS assay to identify small molecule antagonists of the estrogen related receptor signaling pathway with the pleiotropic PPARgamma coactivator (PGC) (AID 1224821; calls by dose curve; note: nearly all actives have a fitted effect of over 50% in size; note: potency is the fitted concentration of half-maximal effect)
In short: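 A PGC/ERR cell line supplied by NTP is seeded, allowed 6 h at 37 C, and treated with test compounds in DMSO for 18 h. Signal is then measured as luciferase luminescence using One-Glo.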

[5] = qHTS assay to identify small molecule antagonists of the estrogen related receptor signaling pathway with the pleiotropic PPARgamma coactivator (PGC) cell viability counter screen (AID 1224822;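 note: series mostly up to about 46 µM; viability read after 17.5 h compound exposure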)
In short: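 Multiplexed viability counter screen run in PGC/ERR cells treated with compounds for 17.5 h at 37 C; live-cell protease signal measured by CellTiter-Fluor fluorescence.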

[6] = qHTS assay to identify small molecule agonists of the estrogen related receptor signaling pathway with the pleiotropic PPARgamma coactivator (PGC) (AID 1224823); note: potency is the fitted concentration of half-maximal effect
In short: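 Compounds dissolved in DMSO are added by pin tool to PGC/ERR cells that have settled for 6 h, and incubation continues 18 h at 37 C. Reporter output is measured as One-Glo luminescence.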

[7] = qHTS assay to identify small molecule antagonists of the estrogen related receptor (ERR) signaling pathway from Tox21 library - cell viability counter screen (AID 1224834); note: nearly all actives have a fitted effect of over 30% in size
In short: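 ERR cells, 2,000/well; 6 h settle at 37 C/5% CO2; pin-tool compound transfer in DMSO; 17.5 h at 37 C; CellTiter-Fluor, 30 min; fluorescence intensity.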

[8] = biological target: Luciferin 4-monooxygenase (Photinus pyralis) (UniProt P08659); assay: qHTS assay to identify small molecule inhibitors of firefly luciferase (AID 1224835); note: series mostly up to about 120 µM; nearly all actives have a fitted effect of over 25% in size
In short: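 Inhibition of purified Photinus luciferase is measured by luminescence. Substrate levels (D-luciferin, ATP) sit at their KM values. Each compound is tested in a concentration series.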

[9] = qHTS assay to identify small molecule agonists of the constitutive androstane receptor (CAR) signaling pathway - cell viability counter screen (AID 1224836); note: series mostly up to about 92 µM; nearly all actives have a fitted effect of over 45% in size
In short: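 Compound titrations (15 concentrations) went onto HepG2-CYP2B6-hCAR cells 4 h after seeding, alongside PK11195 at a final 0.75 uM; a 23 h, 37 C/5% CO2 incubation preceded CellTiter-Fluor viability measurement.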

[10] = qHTS assay to identify small molecule antagonists of the constitutive androstane receptor (CAR) signaling pathway - cell viability counter screen (AID 1224837); note: series mostly up to about 92 µM; nearly all actives have a fitted effect of over 45% in size
In short: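 Viability was measured with CellTiter-Fluor in a HepG2 line carrying stably transfected hCAR and a CYP2B6-2.2kb construct. Cells were exposed for 23 hr at 37 C to 15 compound concentrations with 50 nM CITCO as agonist.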

Measured: Potency

Sequence of Luciferin 4-monooxygenase (Photinus pyralis) (P08659 whole entry, looked up): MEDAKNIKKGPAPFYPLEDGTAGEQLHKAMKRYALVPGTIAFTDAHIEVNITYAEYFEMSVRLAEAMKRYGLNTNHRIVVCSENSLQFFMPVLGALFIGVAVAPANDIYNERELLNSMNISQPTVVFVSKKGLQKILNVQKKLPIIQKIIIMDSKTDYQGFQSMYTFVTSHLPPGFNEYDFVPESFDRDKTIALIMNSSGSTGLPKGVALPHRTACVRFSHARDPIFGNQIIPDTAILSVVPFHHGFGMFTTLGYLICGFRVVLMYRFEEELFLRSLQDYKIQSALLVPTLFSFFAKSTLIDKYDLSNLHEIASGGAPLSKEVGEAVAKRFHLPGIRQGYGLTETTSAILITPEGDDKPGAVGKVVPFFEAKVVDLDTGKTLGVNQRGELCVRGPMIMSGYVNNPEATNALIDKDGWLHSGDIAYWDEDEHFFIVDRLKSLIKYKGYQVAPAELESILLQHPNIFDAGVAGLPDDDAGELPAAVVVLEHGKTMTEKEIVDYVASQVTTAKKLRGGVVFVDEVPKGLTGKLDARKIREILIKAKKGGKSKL

COc1ccc(/C=C/C(=O)Nc2ccccc2C(=O)O)cc1OC
active: [3] 1.68 µM
inactive: [1] | [2] | [4] | [5] | [6]

CCCn1c(=O)c2[nH]c(-c3ccc(S(=O)(=O)O)cc3)nc2n(CCC)c1=O
inactive: [1] | [2] | [3] | [4] | [5] | [6]

CC1(C)CCC=[N+]1[O-]
inactive: [1] | [2] | [3] | [4] | [5] | [6]

O=C(O)C1CN(CCCP(=O)(O)O)CCN1 (stereo unspecified)
inactive: [1] | [2] | [3] | [4] | [5] | [6]

O=C(O)c1cc2cc(Cc3cccnc3)ccc2o1
inactive: [1] | [2] | [3] | [4] | [5] | [6]

O=C(O)CCc1ccc(NCc2cccc(Oc3ccccc3)c2)cc1
inactive: [1] | [2] | [3] | [4] | [5] | [6]

Cn1cc(C2=C(c3ccc(Cl)cc3Cl)C(=O)NC2=O)c2ccccc21
inactive: [1] | [3] | [4] | [5] | [6]
active: [2] 21.1 µM

CCCn1c(=O)[nH]c(=O)c2[nH]cnc21
inactive: [1] | [2] | [3] | [4] | [5] | [6]

NC1(C(=O)O)CC1
inactive: [1] | [2] | [3] | [4] | [5] | [6]

OC[C@H]1O[C@@H](n2cnc3c(NC4CCCCC4)ncnc32)[C@H](O)[C@@H]1O
inactive: [1] | [2] | [3] | [4] | [5]
active: [6] 8.74 µM

CO[C@H]1O[C@@H]2O[C@]3(C)CC[C@@H]4[C@@H](C)CC[C@H]([C@H]1C)[C@]24OO3
active: [2] 0.531 µM
inactive: [1] | [3] | [5] | [6]

CCCN(CC1CC1)c1nc(C)nc(Nc2c(Cl)cc(Cl)cc2Cl)c1Cl
inactive: [1] | [2] | [3] | [5] | [6]

S=c1[nH]c(-c2ccccc2)cn1-c1ccccc1
inactive: [1] | [2] | [3] | [4] | [5] | [6]

COc1cc(/C=C(\C#N)C(=O)Nc2nnc(C(F)(F)F)s2)ccc1OCc1ccc(C(F)(F)F)cc1C(F)(F)F
inactive: [1] | [3] | [6]
active: [2] 6.43 µM | [4] 3.48 µM

CN=c1nc(-c2ccccc2)n(-c2ccccc2)s1
inactive: [1] | [2] | [3] | [6]

Clc1ccc2c(N3CCN(CCCN4CCN(c5ccnc6cc(Cl)ccc56)CC4)CC3)ccnc2c1
inactive: [1] | [2] | [3] | [5] | [6]

CC[C@H](NC(=O)c1c(C)c(-c2ccccc2)nc2ccccc12)c1ccccc1
inactive: [1] | [3] | [5] | [6]
active: [2] 22 µM

Oc1cc2c(cc1O)C(c1ccccc1)CNCC2 (stereo unspecified)
inactive: [1] | [2] | [3] | [6]

C=C1C[C@@]23CC[C@H]4[C@@](C)(CCC[C@@]4(C)C(=O)OC4OC(CO)C(O)C(O)C4O)[C@@H]2CC[C@]1(OC1OC(CO)C(O)C(O)C1OC1OC(CO)C(O)C(O)C1O)C3 (stereo partly specified)
inactive: [1] | [2] | [3] | [4] | [6]

O=C1C(SCCO)=C(SCCO)C(=O)c2ccccc21
inactive: [1] | [3] | [6]
active: [2] 9.08 µM | [4] 18.8 µM

CC(C)(C)c1cc(/C=C(\C#N)C(N)=S)cc(C(C)(C)C)c1O
active: [2] 2.46 µM | [4] 2.11 µM
inactive: [1] | [3] | [6]

N[C@H](CCCP(=O)(O)O)C(=O)O
inactive: [1] | [2] | [4] | [5]

CC1CN(S(=O)(=O)c2cccc3cnccc23)CCN1 (stereo unspecified)
inactive: [1] | [2] | [3] | [5] | [6]

c1ccc2occc2c1
inactive: all assays above

O=C(c1cc(O)c(O)c([N+](=O)[O-])c1)c1ccccc1F
inactive: [1] | [3] | [6]
active: [2] 25.6 µM | [4] 22.8 µM

Nc1nc(Nc2ccccc2)nc2c1ncn2[C@@H]1O[C@H](CO)C(O)[C@H]1O (stereo partly specified)
inactive: [1] | [2] | [4] | [5]

Cc1nc2n(c(=O)c1CCN1CCC(c3noc4cc(F)ccc34)CC1)CCCC2O (stereo unspecified)
inactive: [1] | [2] | [3] | [4] | [5] | [6]

N[C@@H](CCC(=O)N[C@H](CSN=O)C(=O)NCC(=O)O)C(=O)O
inactive: [1] | [2] | [4] | [5]

Cn1ncc(S(=O)(=O)Cc2ccccc2)c(Br)c1=O
inactive: [1] | [2] | [3] | [4] | [6]

CCCC[C@@]1(C2CCCC2)Cc2cc(OCC(=O)O)c(Cl)c(Cl)c2C1=O
inactive: [1] | [3] | [6]
active: [2] 11.4 µM | [4] 13.9 µM

Oc1ccc(-c2nc(-c3ccc(F)cc3)c(-c3ccncc3)[nH]2)cc1
active: [2] 11.4 µM
inactive: [1] | [3] | [6]

Cn1c(=O)c2c(nc(/C=C/c3cccc(Cl)c3)n2C)n(C)c1=O
inactive: [1] | [2] | [3] | [4] | [6]

O=C1NC(=O)/C(=C/c2ccc3nccnc3c2)S1
inactive: [1] | [2] | [3] | [5] | [6]
